# Results taken from PubChem BioAssay AID485344 (National Center for Advancing Translational Sciences (NCATS), 2010).
# Several values for one entry are separate records, joined by “and”; a condition that tells them apart may be missing. Identical values can stand only once. Out of some 340,000 compounds screened, about 6,900 (2%) were called active. The list comes from a sample in which actives are over-represented; it also holds similar structures and randomly drawn compounds. Unmarked numbers belong to inactive results. Cut-off read from the data, not from the text of the source: active = inhibition above about 30%; inactive = below that, where a call was filed.
# Target: D(2) dopamine receptor (Homo sapiens) (UniProt P14416)
# Experiment: HTS Assay for Allosteric Antagonists of the Human D2 Dopamine Receptor: Primary Screen for Antagonists; note: 0% is about no effect
# Conditions: HEK293 TREx D2 cells, calcium flux, dopamine EC80; at 10 µM; stronger effect = higher value
# Summary of the method: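 Measurement of antagonist activity uses fluorescent calcium dye in inducible HEK293 T-REx D2 cells: 10 s baseline, compound addition with 180 s read, EC80 dopamine addition with a further 180 s read.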
# Chain of D(2) dopamine receptor (Homo sapiens) (P14416 whole entry, looked up): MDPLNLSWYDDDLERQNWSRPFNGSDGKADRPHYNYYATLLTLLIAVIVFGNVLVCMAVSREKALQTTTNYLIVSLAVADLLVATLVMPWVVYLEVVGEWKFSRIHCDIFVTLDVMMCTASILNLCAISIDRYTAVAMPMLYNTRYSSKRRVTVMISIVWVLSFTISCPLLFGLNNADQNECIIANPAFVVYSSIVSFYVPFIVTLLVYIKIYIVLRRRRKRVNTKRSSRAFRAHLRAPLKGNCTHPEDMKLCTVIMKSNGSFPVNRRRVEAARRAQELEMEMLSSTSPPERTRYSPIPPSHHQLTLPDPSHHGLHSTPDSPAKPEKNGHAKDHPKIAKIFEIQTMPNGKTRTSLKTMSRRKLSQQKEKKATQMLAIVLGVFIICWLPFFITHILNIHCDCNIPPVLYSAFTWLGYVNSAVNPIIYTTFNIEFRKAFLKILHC
row,Structure (SMILES),inhibition
1,O=C(Nc1ccon1)c1cccc(Cl)c1,18.9%
2,CC(Sc1nnc(C2CC2)n1C1CC1)C(=O)Nc1ccc(C(N)=O)cc1 (centres undefined),-13.1%
3,CCN(CC)c1ccc(NC(=O)CN2CCN(c3ccccn3)CC2)cc1,5.78%
4,COc1ccc(C(=O)Oc2ccc(-c3nnco3)cc2)cc1S(=O)(=O)N1CCOCC1,14.7%
5,CCC(CC)C(=O)Nc1ccc(S(=O)(=O)Nc2nccs2)cc1,32.1% (active)
6,O=C(COC(=O)CNC(=O)C1CCCCC1)Nc1cccc(F)c1,-2.8%
7,CCn1c(SCC(=O)NNC(=O)c2ccc(OC)cc2)nnc1C(C)C,-19.3%
8,CC(C)N(C(=O)CN1CCN(S(=O)(=O)c2ccc(Br)s2)CC1)C(C)C,-1.58%
9,COc1ccccc1CNS(=O)(=O)c1cc2c3c(c1)CCC(=O)N3CCC2,-11.8%
10,CCc1ccccc1OCC(=O)Nc1ccc(C)c(S(=O)(=O)N2CCCCCC2)c1,-4.67%
11,CC(=O)Nc1ccc(S(=O)(=O)N2CCN(CCCOc3cc(C)ccc3C)CC2)cc1,3.73%
12,Brc1ccc(CN2CC[C@H]3C=CCc4cccc(c43)C2)cc1,-16.8%
13,CC(=O)c1ccc(S(=O)(=O)NCCC(=O)N2CCN(c3ccccn3)CC2)cc1,-35%
14,COc1ccc(CNC(=O)c2ccc(NS(=O)(=O)c3ccc4[nH]c(=O)[nH]c4c3)cc2)cc1OC,-22.9%
15,O=C(CCc1nc(-c2ccccc2)no1)Nc1cccc(C(=O)NC2CC2)c1,-8.46%
16,CC1CN(CC(=O)NC(C)c2ccccc2)CC(C)O1 (centres undefined),5.75%
17,COc1cccc2c(=O)n(CC(=O)N3CCCCCC3)ccc12,5.43%
18,CC(=O)NCC(=O)N(Cc1ccco1)C1(C(=O)NC2CCCC2)CCCCC1,22.2%
19,CC(=O)N1c2ccc(S(=O)(=O)N(C)CC(=O)N(C)Cc3ccccc3)cc2CC1C (centres undefined),36.2% (active)
20,O=C(COC(=O)c1ccccc1SCC(=O)N1CCCC1)Nc1ccccc1OC(F)F,-3.18%
21,COc1ccc(CN2CCN(Cc3ccc(OC)c(OC)c3OC)CC2)cc1,-16%
22,O=C(COC(=O)C1(c2ccc(F)cc2)CCCC1)N1CCNC1=O,7.82%
23,COCCn1c(C)cc(C(=O)CSc2ncnc3sc4c(c23)CCC4)c1C,9.53%
24,CC(=O)NCC(O)c1ccc([N+](=O)[O-])cc1 (centres undefined),12.7%

row,Structure (SMILES),inhibition
1,COc1ccc(CN2C3CCCC2CC(NC(=O)c2cccc(F)c2)C3)cc1 (centres undefined),80.1% (active)
2,O=C(C[n+]1ccc2c(c1)nnn2-c1ccccc1)c1ccc(Cl)cc1,35.8% (active)
3,CC(=O)Nc1ccc(NC(=O)CCN2C(=O)C3CC=CCC3C2=O)cc1 (centres undefined),16.4%
4,CC1(C)CC(=O)C=C(c2ccc3ncccc3c2)C1,-2.57%
5,Cn1c(C(=O)NCCCN2CCN(c3cccc(Cl)c3)CC2)cc2c(=O)n(C)c3ccccc3c21,95.2% (active)
6,COc1ccc(CC2(CO)CCN(Cc3cnn(C)c3)CC2)cc1,-4.17%
7,O=C(COc1ccc([N+](=O)[O-])cc1)Nc1ccc(N2CCCC2)cc1,-10.9%
8,CCOC(=O)N1CCN(S(=O)(=O)c2ccc3c(c2)C(C)C(=O)N3)CC1 (centres undefined),-7.55%
9,COc1c(O)cc2oc(-c3ccc(O)c(O)c3)cc(=O)c2c1O,36.2% (active)
10,Cc1ccc2c(c1)N(C(=O)CCC(=O)NCc1cccnc1)CCO2,13.2%
11,S=C(NN=C1CCN(Cc2ccccc2)CC1)NC1CCCCC1,5.59%
12,Cc1cccc(-c2oc3ccc(-c4ccc5c(c4)OCO5)cc3c2C#Cc2cncn2C)c1,11.3%
13,COc1ccccc1OCCNCC(O)COc1cccc2[nH]c3ccccc3c12 (centres undefined),59.1% (active) and 51.5% (active)
14,CCCn1cc(SCC(N)=O)c2ccccc21,31.1% (active)
15,O=C(N[C@@H](Cc1c[nH]c2ccccc12)C(=O)O)OCC1c2ccccc2-c2ccccc21,5.76%
16,COc1ccc(-c2c(-c3cc(OC)cc(OC)c3)n(C)c3ccc(-c4ccn[nH]4)cc23)cc1,-12.7%
17,O=C(CN1C(=O)c2cccnc2Oc2ccc(Cl)cc21)Nc1ccc(F)cc1,32.7% (active)
18,CCCCOC(=O)c1[nH]c(C)c(C(=O)OC)c1C,-12.8%
19,COc1ccc(-c2sc3ccc(OC)cc3c2C#Cc2ccccn2)cc1,-2.01%
20,O=C(NC1CCCC1)c1cc(-c2ccccc2)on1,37.6% (active)
21,COC(=O)c1ccc(CSc2nnc(N)s2)o1,-17.4%
22,CC(OC(=O)CNC(=O)c1ccc(Cl)c([N+](=O)[O-])c1)C(=O)NCc1ccco1 (centres undefined),26.5%
23,Cc1ccc(CC(=O)N(C)CC(=O)N(CC(C)C)c2c(N)n(CC(C)C)c(=O)[nH]c2=O)cc1C,15%
24,CC(=C1C(=O)c2ccccc2C1=O)N1CCN(c2ccccn2)CC1,56.1% (active)

row,Structure (SMILES),inhibition
1,COc1ccc(OC)c(/C=C/C(=O)c2ccc3c(c2)OCO3)c1,6.23%
2,Cc1cc(Br)ccc1NC(=S)NC1CCCC1,9.66%
3,CN(C)S(=O)(=O)c1cccc(NC(=S)NCc2ccc3c(c2)OCO3)c1,51.6% (active)
4,O=C(c1ccc(F)cc1)C1CCN(Cc2cn[nH]c2-c2ccccc2)CC1,56% (active)
5,Cn1c(=O)[nH]c(=O)c2c1nc(N(CCO)Cc1ccccc1)n2Cc1ccccc1Cl,73.5% (active)
6,COc1cccc(-n2c(Cc3cc(=O)[nH]c(=O)[nH]3)nnc2SCC(=O)Nc2ccccc2)c1,-4.57%
7,CCCCN(C(=O)CSCC(=O)Nc1ccc(OC)cc1)c1c(N)n(CCC)c(=O)[nH]c1=O,9.85%
8,C=CCc1ccccc1OCC(O)CN1CCN(CCO)CC1 (centres undefined),-21.6%
9,CC1CCC(CN2CCN=C2N(C)C)CC1 (centres undefined),11.2%
10,c1ccc2c(c1)OCC(CNc1ncnc3nc[nH]c13)O2 (centres undefined),-3.03%
11,Cc1ccccc1N1CCN(CCCN2C(=O)C3CCCCN3C2=O)CC1 (centres undefined),-27.4%
12,CC(C)N(C(=O)Cn1cc(SCC(=O)N2CCCC2)c2ccccc21)C(C)C,13.5%
13,Cc1ccccc1OCC(O)CN1CCN(c2ccccn2)CC1 (centres undefined),87.2% (active)
14,Cc1ccc(-c2nn(-c3ccccc3)cc2C(=O)NC2CCC(O)CC2)cc1 (centres undefined),11.3%
15,CC(C)C(=O)Nc1cccc(NC(=O)c2ccc([N+](=O)[O-])cc2Cl)c1,39.3% (active)
16,O=C(CN1C(=O)NC2(CCOc3ccccc32)C1=O)NCc1ccc(F)cc1 (centres undefined),26.3%
17,CS(=O)(=O)N1CCC(C(=O)N2CCN(c3ccccc3)CC2)CC1,47.3% (active)
18,CN(C)CCOC(=O)C(c1ccccc1)C1(O)CCCC1 (centres undefined),58.6% (active)
19,O=C1CN(C(=O)CN2C(=O)NC3(CCCCC3)C2=O)c2ccccc2N1,3.68%
20,Cc1cc(C(=O)NC2CCN(Cc3ccccc3)CC2)n[nH]1,74.1% (active)
21,Cc1ccc(OCCC(=O)OCC(=O)N2c3ccccc3NC(=O)C2(C)C)cc1,21.8%
22,Cc1ccc(N2C(=O)C3C4C=CC(CC4)C3C2=O)cc1Br (centres undefined),54.9% (active)
23,CCCn1nc(C(=O)NNC(=O)CCOc2ccccc2OCC)c2ccccc2c1=O,17.8%
24,O=C(O)C1C2C=CC(C2)C1C(=O)NCc1ccccc1 (centres undefined),3.26%

row,Structure (SMILES),inhibition
1,CCCC[C@H]1COCCS(=O)(=O)N1Cc1cccc(Cl)c1,0.354%
2,O=C(CN1C(=O)c2cccnc2Oc2ccc(Cl)cc21)NCCc1ccccc1,10.8%
3,CNC(=O)C1CC(=O)N(c2ccc(OCC(=O)Nc3ccccc3C)cc2)C1 (centres undefined),12.9%
4,CCOC(=O)C1=C(COC(=O)[C@H](C)NS(=O)(=O)c2ccccc2F)NC(=O)NC1C (some centres undefined),11%
5,COc1ccc2cc(C3=CC(=O)C[C@H](c4ccc5c(c4)OCO5)C3)ccc2c1,13.1%
6,CC(C)c1ccc(/C=C/C(=O)NCCCN2CCOCC2)cc1,-4.54%
7,O=C(CC(c1ccccc1)c1ccccc1)NCC(O)c1ccc([N+](=O)[O-])cc1 (centres undefined),-8.44%
8,O=C(c1ccncc1)N1CCN(S(=O)(=O)c2cccc([N+](=O)[O-])c2)CC1,4.87%
9,O=C(Nc1ccccc1N1CCOCC1)c1ccncc1,-22.1%
10,COC(=O)c1cccc(NC(=O)c2cccc(N3C(=O)CCC3=O)c2)c1,0.805%
11,CC(C)CN(CC(C)C)C(=O)CN1c2cccc3cccc(c23)S1(=O)=O,-10.2%
12,COc1ccc(Nc2ncnc3sc(-c4ccccc4)cc23)c(OC)c1,-16.4%
13,Cc1ccccc1N1CCN(CCCOc2ccc3c(C)cc(=O)oc3c2)CC1,109% (active)
14,COc1ccccc1/C=C/C=N/NC(=O)CN1CCN(Cc2ccccc2)CC1,-10.7%
15,O=C(/C=C/c1ccccc1[N+](=O)[O-])OCC(=O)N1CCCC1,4.52%
16,CCN1C(=O)/C(=C\N2CCN(c3cccc(Cl)c3)CC2)SC1=S,-0.63%
17,CCOC(=O)c1c(C)oc(C)c(C(=O)OCC)c1=O,-5.88%
18,O=C(CNc1ccccc1N1CCCC1=O)Nc1cc(Cl)ccc1-n1cncn1,8.23%
19,N#CCC(=O)Nc1ccc(C(=O)OCC(=O)Nc2sc3c(c2C#N)CCCC3)cc1,-5.79%
20,CCOC(=O)c1sc2nc(SC)nc(-c3ccccc3)c2c1N,30.8% (active)
21,Cc1c(NC(=S)Nc2ccccc2)c(=O)n(-c2ccccc2)n1C,-10.1%
22,Cn1c(-c2ccc(C(F)(F)F)cc2)cc2onc(-c3ccccc3)c2c1=O,8.4%
